Records with an inconclusive call do not appear. Where a call stands in place of a potency, no number is given. The source made the active and inactive calls. Calls come from the whole dose curve; as a rule, active = well fitted curve in the direction sought with a large enough effect; inconclusive = small, poorly fitted or top-dose-only effect, or another doubt; inactive = no such curve, though single readings can be large; an effect the other way counts as inactive or inconclusive.

Test [1] addresses Aldehyde dehydrogenase, mitochondrial (Homo sapiens) (UniProt P05091). In words: qHTS for Inhibitors of the Aldehyde Dehydrogenase Family (ALDH2) Primary screen (AID 2061308). Note: nearly all actives have a fitted effect of over 55% in size. For orientation: qHTS replaces the single test concentration by a dilution series.
The target of test [2] is Retinaldehyde dehydrogenase 3 (Homo sapiens) (UniProt P47895). In words: qHTS for Inhibitors of the Aldehyde Dehydrogenase Family (ALDH1A3) Primary screen (AID 2061315).

Consider `O=S1(=O)N=C(Sc2cc(C(F)(F)F)cc(C(F)(F)F)c2)c2ccccc21`, for which the Potency entry in test [1] and in test [2] was “inactive” throughout.

Take `CCOC(=O)C1CCN(C(=O)CNC(=O)Nc2ccccc2Cl)CC1`: the Potency result in test [1] and in test [2] was “inactive” each time.

In the case of `COC(=O)[C@@H]1C2CC3c4[nH]c5ccccc5c4CCN3CC2CC[C@@H]1O` (some centres not stated), the Potency result in test [1] and in test [2] was “inactive” each time.

As to `CCOc1cc(C)c(Cl)cc1S(=O)(=O)n1cnc2ccccc21`, the Potency entry in test [1] and in test [2] was “inactive” in each case.

In the case of `Cc1cnc(-c2ccccc2C2COC2)nc1NCc1ccc(-c2cccnc2)cc1`, the Potency result in test [1] and in test [2] was “inactive” throughout.

For the compound `Cc1cc2c(s1)c1cnn(Cc3ccc(Cl)c(F)c3)c(=O)c1n2C`, the Potency entry in test [1] and in test [2] was “inactive” each time.

As for `Oc1ccc(CCc2ccccc2)c2cccnc12`, the Potency entry in test [1] and in test [2] was “inactive” each time.

Regarding `Cc1ccc(-c2ccc(C(C)Nc3nc(-c4ccccc4C(C)C)ncc3C)cc2)cn1` (configuration not stated), the Potency entry in test [1] and in test [2] was “inactive” throughout.

As for `CC(=O)Nc1sc2c(c1Br)CCNC2`, the Potency entry in test [1] and in test [2] was “inactive” each time.

For `Cn1c2cc(Br)sc2c2cnn(Cc3ccc(F)cc3)c(=O)c21`, the Potency entry in test [1] and in test [2] was “inactive” throughout.

On to `COc1cc(OC)cc(-c2nnc3n2N=C(c2ccccc2OC)CS3)c1`, for which the Potency result in test [1] and in test [2] was “inactive” in each case.

Regarding `Cc1ccc(CNc2ccc(N3CCN(C(=O)OC(C)(C)C)CC3=O)cc2)cc1`, the Potency entry in test [1] and in test [2] was “inactive” throughout.

On to `COc1ccc(NC(=O)c2cnn3c(C)cc(C)nc23)cc1F`, for which the Potency entry in test [1] and in test [2] was “inactive” each time.

`Cc1ccc(NS(=O)(=O)c2cc3c(cc2N2CCCCC2)NC(=O)CC3)cc1C`: the Potency result in test [1] and in test [2] was “inactive” throughout.

As to `COc1ccc(NS(=O)(=O)c2ccccc2C(=O)O)cc1`, the Potency entry in test [1] and in test [2] was “inactive” in each case.

Take `COc1cccc(NC(=S)N2CCN(c3cccc(Cl)c3Cl)CC2)n1`: the Potency entry in test [1] and in test [2] was “inactive” throughout.

Consider `Cc1cc(C)nc(NC(=S)N2CCN(c3ccc4ccccc4n3)CC2)c1`, for which the Potency entry in test [1] and in test [2] was “inactive” each time.

Turning to `Cc1cc2c(s1)c1cnn(Cc3cc(F)c(F)c(F)c3)c(=O)c1n2C`, the Potency entry in test [1] and in test [2] was “inactive” in each case.

Regarding `COc1cc(OC)cc(-c2nnc3n2N=C(c2ccc(OC)c(OC)c2)CS3)c1`, the Potency entry in test [1] and in test [2] was “inactive” each time.

Take `O=C(Nc1ccc2ccccc2c1)Nc1nnc(-c2ccc(Cl)cc2Cl)s1`: the Potency result in test [1] and in test [2] was “inactive” throughout.

For `Cc1ccc(-c2cnn(CC(=O)N(C)C(C)c3ccco3)c(=O)c2)cc1` (configuration not stated), the Potency result in test [1] and in test [2] was “inactive” each time.

In the case of `O=C(Nc1ccc(-n2cncn2)c(F)c1)Nc1nnc(-c2ccncc2)s1`, the Potency result in test [1] and in test [2] was “inactive” each time.

Regarding `O=C1OC(c2ccccc2)(c2ccccc2)N2CCN(C(=O)NCc3ccc(F)cc3)CC12` (configuration not stated), the Potency entry in test [1] and in test [2] was “inactive” each time.

Consider `Cc1cc(C)n2ncc(C(=O)N3CCCC3)c2n1`, for which the Potency result in test [1] and in test [2] was “inactive” in each case.

On to `O=C(Cc1ccccc1)Nc1ncnc2c1C(c1ccccc1)c1c(ccc3ccccc13)O2` (configuration not stated), for which the Potency result in test [1] and in test [2] was “inactive” throughout.

`Cc1ccc(S(=O)(=O)Nc2ccccc2C(=O)Nc2cccc(-c3ccccc3)c2)cc1`: the Potency result in test [1] and in test [2] was “inactive” in each case.

As for `c1nc(N2CCCCC2)c2cc(-c3ccc4c(c3)OCO4)ccc2n1`, the Potency result in test [1] and in test [2] was “inactive” in each case.

Consider `COc1cc(Cn2ncc3c4sc(C)cc4n(C)c3c2=O)cc(OC)c1`, for which the Potency result in test [1] and in test [2] was “inactive” each time.

On to `Cc1ccc(C(=O)N2CCc3cc(-c4nc(NC(=O)Cc5ccc6c(c5)OCO6)sc4C)ccc32)cc1`, for which the Potency result in test [1] and in test [2] was “inactive” throughout.

Regarding `O=C1CCCC2=C1C(c1[nH]ncc1Cl)N=C(Nc1ccn[nH]1)N2` (configuration not stated), the Potency entry in test [1] and in test [2] was “inactive” in each case.

For the compound `COc1ccc([S+](=O)([O-])N2CCCN([S+](=O)([O-])c3ccc(OC)c(N)c3)CC2)cc1N`, the Potency entry in test [1] and in test [2] was “inactive” throughout.

Take `O=[N+]([O-])c1ccc(-c2nc(Nc3ccc(F)c(F)c3)c3ccccc3n2)cc1`: the Potency result in test [1] and in test [2] was “inactive” in each case.

Consider `Cc1cccc2oc(NC3=NC(c4[nH]ncc4Cl)C4=C(CCCC4=O)N3)nc12` (configuration not stated), for which the Potency result in test [1] and in test [2] was “inactive” throughout.

`COc1ccc(OC)c(C2=Nn3c(nnc3-c3cc(OC)ccc3OC)SC2)c1`: the Potency entry in test [1] and in test [2] was “inactive” each time.

On to `Cc1cc(C)n2ncc(C(=O)Nc3ccc(S(C)(=O)=O)cc3)c2n1`, for which the Potency result in test [1] and in test [2] was “inactive” throughout.

On to `c1nc(NCCc2cnc[nH]2)c2cc(-c3ccoc3)ccc2n1`, for which the Potency entry in test [1] and in test [2] was “inactive” throughout.

Take `O=C(Nc1ccc(S(=O)(=O)Nc2nccs2)cc1)c1ccnc(-c2ccccc2)c1`: the Potency result in test [1] and in test [2] was “inactive” each time.

For the compound `C=CCNc1oc(-c2cccc(Br)c2)nc1C#N`, the Potency entry in test [1] and in test [2] was “inactive” in each case.

`CC(C)n1cc(-c2ccc(Oc3ccccc3)cc2)c2c(N)ncnc21`: the Potency entry in test [1] and in test [2] was “inactive” each time.

For the compound `c1cncc(-c2ccc3ncnc(NCc4cccs4)c3c2)c1`, the Potency entry in test [1] and in test [2] was “inactive” each time.

Turning to `COc1cccc(C(=O)NCCc2nc3ccccc3n2CCOc2ccc(C)cc2)c1`, the Potency result in test [1] and in test [2] was “inactive” each time.
